The results in this text go back to PubChem BioAssay AID652039 (The Scripps Research Institute Molecular Screening Center, 2013).

The whole screen tested about 370,000 compounds, of which about 3,300 (0.89%) were called active. Many of the other results were omitted from the sample, so actives are more common in it than they were. Unmarked numbers belong to inactive results.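 Rule for the calls: active = activation above the mean of all tested compounds plus 3 SD, computed per campaign excluding outliers beyond control limits (cut at about 13% in these data); inactive = the rest.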

The assay deals with Kallikrein-7 (Homo sapiens) (UniProt P49862). Put plainly: proKLK7 zymogen activators, primary screen, biochemical, fluorescence intensity (AID 652039). Conditions: purified proKLK7, EDANS-DABCYL substrate fluorescence; at 7 µM; stronger effect = higher value; 100% is mature enzyme control, 0% vehicle.
Sequence of Kallikrein-7 (Homo sapiens) (P49862 whole entry, looked up): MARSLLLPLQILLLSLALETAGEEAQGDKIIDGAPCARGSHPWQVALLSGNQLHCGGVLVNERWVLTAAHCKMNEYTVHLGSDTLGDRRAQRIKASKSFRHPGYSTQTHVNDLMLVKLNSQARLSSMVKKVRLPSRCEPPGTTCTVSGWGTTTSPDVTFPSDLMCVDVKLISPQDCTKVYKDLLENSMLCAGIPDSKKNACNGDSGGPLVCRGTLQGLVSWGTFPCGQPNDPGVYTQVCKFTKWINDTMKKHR
With `Cc1ccc(-c2nnc(SCC(=O)Nc3ccc(Oc4ccccc4)cc3)n2Cc2ccco2)cc1`, the activation was -0.21%. For the compound `CCN(CC(=O)Nc1c(F)cccc1F)C(=O)c1ccc(-c2ccc(C(C)=O)cc2)o1`, the activation was 13.8% (active). As to `COc1ccc2c(C(C)c3ccc(N)cc3)cn(C)c2c1` (stereo unspecified), the activation was -0.2%. Take `CCOC(=O)c1[nH]c2ccc(OC)cc2c1NC(=O)CCN1CCN(Cc2ccccc2)CC1`: the activation was 13.4% (active). Regarding `Cc1cc(C(F)(F)F)c(C#N)c(SCC(=O)NC2CC2)n1`, the activation is -0.4%. Turning to `COC(=O)C[C@@H]1CC[C@H]2[C@@H](COc3ccc(NS(=O)(=O)CC(F)(F)F)cc3C(=O)N2C)O1`, the activation is -0.11%. For `CCOc1ccc(-n2c(SCC(=O)Nc3cc(C)c(NC(=O)c4ccccc4)cc3OC)nnc2-c2cccs2)cc1` the value was 13.4% (active). For `CC(C)N1CCCCC(NC(=O)c2ccc3ccccc3c2)C1=O` (stereo unspecified) the value was 0.11%; for `Cc1ccccc1C(=O)O`, -0.39%.

As for `CCOC(=O)[C@@]12CN(C(=O)OC(C)(C)C)CC=C1N(Cc1ccc(OC)cc1)C(=O)[C@H]2CC(=O)NCc1ccc(OC)c(OC)c1`, the activation is 0.61%. Regarding `C=CCN1C(=O)[C@H](CC(=O)NCCCN2CCCC2=O)[C@@]2(C(=O)OCC)CCCC=C12`, the activation was -0.44%.

As to `O=C(c1ccncc1)N1CC[C@H]2[C@H](CCCN2Cc2ccc(F)cc2)C1`, the activation is 0.94%.

In the case of `COC(=O)C[C@H]1CC[C@H]2[C@H](COc3ccc(NC(=O)C4CC4)cc3C(=O)N2C)O1`, the activation is -0.05%. On to `COC(=O)C1CN(CCc2ccccc2)CCS(=O)(=O)N1Cc1ccc(F)cc1` (stereo unspecified), for which the activation is -0.24%. On to `CC1CCN(C(=O)Cn2cc(C(=O)c3ccco3)c3ccccc32)CC1`, for which the activation is 0.78%.

On to `Cc1ccc(NC(=S)NNC(=O)CSc2nnc(SCc3ccccc3Cl)s2)cc1`, for which the activation is 0.76%. With `Cc1oc2nc(SCC(=O)NCc3cccnc3)nc(N)c2c1C`, the activation was 0.33%. In the case of `Cc1ccc(NC(=O)Cc2cccc(F)c2)c(S(=O)(=O)N2CCOCC2)c1`, the activation was -0.14%. In the case of `COCCCNC(=O)C[C@H]1C[C@@]2(C(=O)OC)C(=C[C@H](C(C)(C)C)O[C@@H]2C)N(Cc2ccc(Cl)cc2Cl)C1=O`, the activation was -0.25%.

On to `O=c1oc2cc(O)ccc2cc1-c1ccc(F)cc1`, for which the activation is 57.7% (active). Turning to `Cc1cc(NC(=O)CCN2CCN(Cc3ccccc3)CC2)ccc1Br`, the activation was 0.91%.

With `CCNC(=S)Nc1ccc2c(c1)c(=O)n(C)n2Cc1ccc(Cl)cc1`, the activation was 21.2% (active). Turning to `Cc1ccccc1SCC(=O)OCC(=O)N1CC(=O)Nc2ccccc21`, the activation is 0.52%. For `CN(C(=O)c1cc2c(=O)n3ccccc3nc2s1)C1CCCCC1` the value was 25.8% (active). In the case of `O=C(CSc1nnc(-c2ccccn2)n1-c1ccccc1)Nc1ccc2cn[nH]c2c1`, the activation was 0.28%. As to `Cc1c[nH]c2cccc(-c3ccc(Cl)cc3)c12`, the activation was 0.5%. For `COC(=O)[C@]12C[C@H](CC(=O)N3CCOCC3)C(=O)N(Cc3ccc(Cl)cc3Cl)C1=C[C@H](COCc1ccccc1)O[C@@H]2C` the value was 0.05%; for `C=CCN1[C@H](CC(C)C)COc2cccc(N3CCCC3)c2S1(=O)=O`, 0.16%; for `CCCCC(=O)Nc1ccc(C(=O)NCCCn2ccnc2)cc1`, 0%.

Take `CCN1CCc2c(C#N)c(NCc3ccccc3)nc(NCCO)c2C1`: the activation was 14.3% (active).

For `COc1ccc(S(=O)(=O)N2CCN(C(=O)N(C)C)C2C)cc1` (stereo unspecified), the activation is 0.63%. In the case of `Cc1ccc(NC(=O)Nc2cc(C)nn2-c2ccccc2)cc1`, the activation was 0.53%. On to `Cc1c(C)c2c(OCC(=O)NCCCO)cc3c(c2oc1=O)CCC(C)(C)O3`, for which the activation was 40.1% (active). For the compound `CC1CCN(c2oc(-c3ccccc3F)nc2C#N)CC1`, the activation was -0.12%. As to `C=CCN1C(=O)[C@@H](CC(=O)NCC2CCCCC2)[C@]2(C(=O)OC)CCCCC=C12`, the activation is 0.16%. On to `O=C(Oc1ccccc1)Oc1ccc2c(c1)oc(=O)c1ccccc12`, for which the activation was -0.49%. Turning to `Cc1nc(N=C(N)N)nc2c(C)cccc12`, the activation was -0.57%. Regarding `Cc1ccc(C(=O)N(Cc2ccccn2)CC2CCCO2)cc1` (stereo unspecified), the activation was -0.88%.

Take `Clc1cccc(Cl)c1OCCOCCNCc1ccccc1`: the activation is -0.51%. With `Clc1ccc(-n2c(COc3ccccc3)nnc2SCc2nc3ccccc3[nH]2)cc1`, the activation was 0.33%. Regarding `C[C@H](C(=O)N(C)c1ccccc1)[C@@H](O)c1ccc2ccccc2c1`, the activation was -0.85%.

For the compound `CN(C)c1cc(-c2ccc(F)cc2)oc(=O)c1Cl`, the activation is -0.37%. For `COC(=O)[C@]12C[C@H](CC(=O)NCC34CC5CC(CC(C5)C3)C4)C(=O)N(Cc3ccc(Cl)cc3Cl)C1=C[C@H](COCc1ccccc1)O[C@@H]2C` the value was -0.26%. Turning to `COc1ccc(Cn2cc(COC(=O)N(C)Cc3ccccc3)nn2)cc1`, the activation is 0.16%. With `N#Cc1nc(-c2cccc3ccccc23)oc1N` the figure was 56.1% (active). For the compound `CC1C/C(=N/NC(=O)c2cccs2)CC(C)(C)C1` (stereo unspecified), the activation is 0.16%. For `COc1cc2[nH]c(=O)n(CCC(=O)NC3CCN(Cc4ccccc4)CC3)c(=O)c2cc1OC` the value was -1.29%; for `CC(C)(C)Nc1c(-c2cccs2)nc2ccccn12`, 27% (active); for `Cc1ccc(-n2c(COc3ccccc3)nnc2SCC(=O)Nc2ccc3c(c2)OCCO3)cc1`, 0.98%.

For `Cc1ccc(C(=O)C2CCN(CC(=O)NCCC(C)C)CC2)cc1`, the activation is 1.04%. Regarding `CN(C)CCCn1c(N)c(C#N)c2nc(C#N)c(C#N)nc21`, the activation is 78.7% (active). For `CC(=O)Nc1ccc(NC(=O)c2ccc3c(c2)C(=O)N(c2ccccc2C)C3=O)cc1` the value was -0.23%. With `CC(=O)N1CCN(C(=O)c2cc(-c3ccc(C)o3)nc3ccccc23)CC1`, the activation was 35.2% (active). Turning to `C=CCN1C(=O)[C@@H](CC(=O)NCCCOCCCC)[C@]2(C(=O)OCC)CCCCC/C=C/12`, the activation is 0.01%. Take `CC(=O)Nc1nc2ncccn2c1-c1ccc(C(F)(F)F)cc1`: the activation is 17.7% (active). Turning to `CCCCCCNC(=O)O[C@H]1CN(C(=O)OC(C)C)N(C(=O)OC(C)C)[C@@H]2CN(S(=O)(=O)c3ccc(C)cc3)C[C@]12O`, the activation is -0.38%. For `CC(OC(=O)c1ccccc1NCCO)C(=O)Nc1ccnn1C(C)C` (stereo unspecified), the activation was 32.9% (active). Take `COc1ccc(Cn2ccc3ccc(-c4ccc5ccn(Cc6ccccc6C)c5c4)cc32)cc1`: the activation was -0.6%. With `Cc1nc(Nc2ccc(S(=O)(=O)N3CCCC3)cc2)c2nnn(Cc3ccccc3)c2n1`, the activation was -0.11%. As for `COc1ccc(CCNC(=O)CSc2nc3c([nH]2)c(=O)n(C)c(=O)n3C)cc1`, the activation is 0.4%.

`CCOC(=O)c1c(NC(=S)SC)sc(C(=O)N2CCc3ccccc3C2)c1C`: the activation was 0.73%.

On to `Cn1nc(-c2ccc(Cl)cc2)c2cc(C(=O)NCc3ccco3)sc21`, for which the activation is -17.3%.

Take `CCC(CO)Nc1cccc2c1S(=O)(=O)N(Cc1cn(Cc3ccccc3C(F)(F)F)nn1)Cc1ccccc1O2` (stereo unspecified): the activation is 0.4%.

As for `O=S1(=O)c2ccc(Br)cc2OC[C@@H](Cc2ccccc2)N1Cc1cn(Cc2ccco2)nn1`, the activation is 0.26%. In the case of `CCOC(=O)c1cc(-c2ccc(Cl)s2)nc2c1c(C)nn2C`, the activation was -3.83%.

`CC(C)Cc1nc(Nc2ccc(S(=O)(=O)N3CCCC3)cc2)c2nnn(Cc3ccccc3)c2n1`: the activation is 18% (active). For the compound `CCOC(=O)c1cccc(NC(=O)CN(C)S(=O)(=O)c2ccc(-c3cocn3)s2)c1`, the activation was -0.02%. Turning to `CCOC(=O)NN1C(=O)c2ccccc2NC1c1cccc(O)c1` (stereo unspecified), the activation was 26.7% (active). As to `C=CCOC/C=C/C#CCN(CC=C)Cc1ccc(OC)cc1OC`, the activation was 0.82%.

Take `CCCCCC(=O)Nc1ccc(S(=O)(=O)Nc2ccc(Cl)nn2)cc1`: the activation was -0.08%. Consider `Cc1ccccc1NC(=O)C1CCN(c2ncccn2)CC1`, for which the activation was 0.11%. As to `Cc1cc2oc3ccc(NCCC4CCCN4C)cc3c(=O)c2cc1C` (stereo unspecified), the activation is 0.31%. On to `CCOc1ccc2[nH]c(=O)c(CN(Cc3nnnn3CCc3ccccc3)CC3CCCO3)cc2c1` (stereo unspecified), for which the activation was -0.26%. Turning to `Nc1nc2cc(Cl)ccc2n1N`, the activation is 0.42%.

For `CC(c1ccc(N)cc1)c1cn(C)c2ccccc12` (stereo unspecified), the activation is 0.46%. For `CC(c1c[nH]c2ccccc12)c1c(-c2ccccc2)n(C)c2ccccc12` (stereo unspecified), the activation is -7.26%. For `CCCCOCCCNC(=O)C[C@H]1C[C@@]2(C(=O)OC)C(=C[C@H](C(C)(C)C)O[C@@H]2C)N(CCc2ccc(OC)c(OC)c2)C1=O` the value was -0.83%; for `CN1[C@H](Cc2ccccc2)COc2cccc(N3CCSCC3)c2S1(=O)=O`, 0.48%.

For `COc1ccc(-c2cc(-c3nnc(SCc4ccc([N+](=O)[O-])cc4)n3N)[nH]n2)cc1`, the activation is 0.29%. For `O=C(NN1CCOCC1)c1cccc(F)c1` the value was 0.32%; for `COC(=O)C12C=C3CC(c4ccccc4)=C3C(=O)N1Cc1[nH]c3ccccc3c1C2` (stereo unspecified), -0.28%. On to `CC(=O)Nc1cc2ccc(OC(C)=O)cc2oc1=O`, for which the activation was 383% (active).

Turning to `O=S(=O)(c1ccccc1)N1CCC(c2nc3ccccc3o2)CC1`, the activation is -0.13%.

Consider `COC(=O)[C@@]12CCCCC3=C1N(CCC3)C(=O)[C@H]2CC(=O)NCc1cccc2ccccc12`, for which the activation was 0.65%.

With `CCN1CCN(C(=O)c2cc3cc4ccc(OC)cc4nc3s2)CC1`, the activation was 68.7% (active). Regarding `COc1cc(Cn2c3ccc(NC(=O)CC(C)c4ccccc4)cc3c(=O)n2C)ccc1F` (stereo unspecified), the activation is 2.56%.
